Inconclusive results are not listed. Calls of active or inactive are those of the source.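 How the source made its calls, unless noted: active means response below a set limit, under 55% cells CD8-positive and vesicle-bound, and CD8 cells' 90th-percentile brightness under 279; inactive means the rest.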
Legend:
[1] = rapamycin-like changes in RPL19A-GFP expression – cell-based, S. cerevisiae, multiplex flow cytometry, primary screen (AID 1862; in the data active means percent of DMSO control GFP below about 86%;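 further: lower values mimic rapamycin by blocking the RPL19A rise seen in DMSO cells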); conditions: S. cerevisiae RPL19A-GFP strain, flow cytometry fluorescence, 3 h; at 10 µM; stronger effect = lower value
[2] = TOR pathway GLN3 branch reporter MEP2-GFP changes – S. cerevisiae, multiplex flow cytometry, primary screen (AID 1867;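 active means GFP response, as percent of the DMSO control, above the screen-wide mean plus 3 SD, about 139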;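 further: median GFP channel fluorescence of barcode-gated MEP2-GFP cells measured by flow cytometry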); conditions: S. cerevisiae MEP2-GFP strain, 3 h, at 10 µM, stronger effect = higher value, 100% means same as DMSO wells
[3] = TOR pathway RTG branch CIT2 reporter changes – S. cerevisiae, GFP fusion, multiplex flow cytometry, primary screen (AID 1870;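 active means percent response above a set limit, the screen-wide mean plus 3 SD, cut at about 130% in these data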;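 further: barcoded CIT2-GFP strain pooled with four other GFP strains with rapamycin as positive control; median GFP fluorescence per well over plate mean of DMSO wells so 100% = DMSO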); conditions: S. cerevisiae CIT2-GFP expression, 3 h, at 10 µM, stronger effect = higher value
[4] = TOR pathway LAP4-GFP level changes – S. cerevisiae, multiplex flow cytometry, primary screen (AID 1873;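 active means GFP signal, as percent of the solvent control, above the screen mean plus 3 SD, about 149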); conditions: S. cerevisiae LAP4-GFP expression, 3 h, at 10 µM, stronger effect = higher value
[5] = yeast AGP1-GFP level changes, GLN3 branch – cell-based, multiplex flow cytometry, S. cerevisiae, primary screen (AID 1887;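 active means GFP signal above the screen-wide mean plus 3 SD, that is over about 124.5% of the solvent control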;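 further: AGP1-GFP fusion strain of S. cerevisiae within a five-strain barcoded multiplex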); conditions: 3 h, at 10 µM, stronger effect = higher value
[6] = reduced mouse 2C T cell binding to pMHC/ICAM-1 vesicles – MLPCN validation set, flow cytometry, LFA-1/ICAM-1 modulator project, pilot screen (AID 2523); conditions: 2C mouse CD8+ T cells, at 7 µM, stronger effect = lower value; double positive events: measured here: CD8+/vesicle+ event percentage;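 on vesicle binding response: mean PE anti-B7-1 fluorescence of CD8+ cells relative to row control; 100% = QL9-loaded vesicles with DMSO vehicle in the same plate row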
[7] = target: Integrin beta-1 (Homo sapiens) + Integrin alpha-4 (Homo sapiens) (UniProt P13612+P05556); experiment: alpha4beta1 integrin LIBS antibody binding reduction – U937 cells, HUTS-21 mAb, flow cytometry, validation set, VLA-4 allosteric modulator project, pilot screen (AID 2674;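 active means inhibition above 50%, about 3 SD of the validation set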;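 further: antibody binding induced by the VLA-4 ligand LDV present at three times its Kd; 0% = LDV ligand with antibody and no compound and 100% = antibody without LDV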); conditions: HUTS-21 LIBS mAb binding, at 6.7 µM, stronger effect = higher value, binding induced by LDV ligand
Integrin beta-1 (Homo sapiens) + Integrin alpha-4 (Homo sapiens), sequence (P05556 whole entry, looked up): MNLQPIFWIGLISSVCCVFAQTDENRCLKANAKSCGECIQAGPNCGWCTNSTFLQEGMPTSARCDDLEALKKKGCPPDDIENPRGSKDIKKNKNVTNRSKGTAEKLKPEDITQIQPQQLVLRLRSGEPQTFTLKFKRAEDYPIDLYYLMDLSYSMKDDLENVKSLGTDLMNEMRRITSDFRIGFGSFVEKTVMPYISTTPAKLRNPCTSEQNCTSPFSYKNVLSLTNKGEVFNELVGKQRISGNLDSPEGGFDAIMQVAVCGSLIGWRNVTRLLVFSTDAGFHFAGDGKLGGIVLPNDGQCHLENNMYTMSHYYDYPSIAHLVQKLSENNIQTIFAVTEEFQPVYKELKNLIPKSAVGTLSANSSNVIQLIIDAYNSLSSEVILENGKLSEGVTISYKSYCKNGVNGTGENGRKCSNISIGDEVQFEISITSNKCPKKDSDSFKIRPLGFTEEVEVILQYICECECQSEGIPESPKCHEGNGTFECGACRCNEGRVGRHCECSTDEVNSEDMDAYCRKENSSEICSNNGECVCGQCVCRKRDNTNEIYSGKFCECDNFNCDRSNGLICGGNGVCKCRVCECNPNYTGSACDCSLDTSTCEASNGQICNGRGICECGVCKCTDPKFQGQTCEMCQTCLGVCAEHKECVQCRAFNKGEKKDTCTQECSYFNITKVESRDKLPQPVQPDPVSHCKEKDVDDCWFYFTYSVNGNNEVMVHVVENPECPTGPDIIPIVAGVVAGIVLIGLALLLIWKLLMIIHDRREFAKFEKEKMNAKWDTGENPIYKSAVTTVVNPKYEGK
Integrin beta-1 (Homo sapiens) + Integrin alpha-4 (Homo sapiens), sequence (P13612 whole entry, looked up): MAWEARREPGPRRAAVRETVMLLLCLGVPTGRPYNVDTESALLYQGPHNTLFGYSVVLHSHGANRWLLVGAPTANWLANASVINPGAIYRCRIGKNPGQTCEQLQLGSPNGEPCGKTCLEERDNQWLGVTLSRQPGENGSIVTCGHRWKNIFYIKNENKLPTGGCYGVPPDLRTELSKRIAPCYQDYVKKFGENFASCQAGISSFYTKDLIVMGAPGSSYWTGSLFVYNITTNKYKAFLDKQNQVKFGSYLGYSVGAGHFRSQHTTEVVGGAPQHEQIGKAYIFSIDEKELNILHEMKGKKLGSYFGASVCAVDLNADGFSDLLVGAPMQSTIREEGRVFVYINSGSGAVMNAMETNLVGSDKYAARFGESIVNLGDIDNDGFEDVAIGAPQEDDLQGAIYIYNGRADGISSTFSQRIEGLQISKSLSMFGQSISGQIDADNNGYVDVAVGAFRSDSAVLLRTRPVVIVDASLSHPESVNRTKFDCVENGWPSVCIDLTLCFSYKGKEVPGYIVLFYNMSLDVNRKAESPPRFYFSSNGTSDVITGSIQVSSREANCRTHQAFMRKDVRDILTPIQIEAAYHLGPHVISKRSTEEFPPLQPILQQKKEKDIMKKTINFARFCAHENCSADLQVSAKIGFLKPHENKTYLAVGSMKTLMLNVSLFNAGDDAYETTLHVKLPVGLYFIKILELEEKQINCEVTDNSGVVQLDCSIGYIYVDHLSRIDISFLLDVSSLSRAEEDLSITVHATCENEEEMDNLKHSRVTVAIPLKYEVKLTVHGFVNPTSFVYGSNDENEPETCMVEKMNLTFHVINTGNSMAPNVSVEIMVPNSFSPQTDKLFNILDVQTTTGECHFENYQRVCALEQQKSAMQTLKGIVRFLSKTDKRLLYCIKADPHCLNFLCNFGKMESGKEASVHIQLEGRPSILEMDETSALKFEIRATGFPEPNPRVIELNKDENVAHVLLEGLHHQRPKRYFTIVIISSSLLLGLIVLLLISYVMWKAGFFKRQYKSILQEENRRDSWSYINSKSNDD

[8] = calorie-restriction mimetic ROS inhibitors, yeast – validation compound set, pilot screen (AID 2706;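 active means superoxide response below 65% of plate, a cut near 3 SD across the whole screen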;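 further: yeast exposed to compound for one week at 30 degrees C before staining; 100% = mean of all compound wells on the same plate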); conditions: S. cerevisiae aging, superoxide DHE fluorescence; at 10 µM; stronger effect = lower value
[9] = target: Beta-adrenergic receptor kinase 1 (Homo sapiens) (UniProt P25098); experiment: GRK2 binders displacing RNA aptamer, biochemical, validation, human GRK2, bead flow cytometry (AID 488806;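 active means aptamer binding inhibition above 30%, about 3 SD of noise from non-fluorescent compounds; inactive means inhibition at or below 30%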); conditions: bead-bound GRK2, FAM-aptamer displacement, at 10 µM, stronger effect = higher value
Beta-adrenergic receptor kinase 1 (Homo sapiens), sequence (P25098 whole entry, looked up): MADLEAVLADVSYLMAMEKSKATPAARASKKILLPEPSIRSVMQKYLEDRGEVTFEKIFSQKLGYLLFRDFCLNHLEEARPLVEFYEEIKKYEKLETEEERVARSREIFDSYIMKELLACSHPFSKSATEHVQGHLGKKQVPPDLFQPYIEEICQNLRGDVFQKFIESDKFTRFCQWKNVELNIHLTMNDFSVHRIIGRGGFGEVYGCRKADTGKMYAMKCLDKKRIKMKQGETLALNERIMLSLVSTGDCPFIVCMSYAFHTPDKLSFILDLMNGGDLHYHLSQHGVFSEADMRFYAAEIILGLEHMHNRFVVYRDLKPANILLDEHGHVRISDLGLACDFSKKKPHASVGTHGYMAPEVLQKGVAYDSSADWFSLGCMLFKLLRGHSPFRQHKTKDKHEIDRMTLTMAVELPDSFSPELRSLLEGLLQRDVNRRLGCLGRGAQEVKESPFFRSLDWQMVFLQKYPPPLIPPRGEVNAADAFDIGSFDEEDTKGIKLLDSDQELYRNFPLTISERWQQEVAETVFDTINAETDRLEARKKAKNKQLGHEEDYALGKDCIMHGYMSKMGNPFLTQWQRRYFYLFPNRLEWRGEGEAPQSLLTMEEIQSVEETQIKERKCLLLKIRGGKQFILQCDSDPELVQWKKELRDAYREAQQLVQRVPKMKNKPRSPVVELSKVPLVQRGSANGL

[10] = target: Beta-2 adrenergic receptor (Homo sapiens) (UniProt P07550); experiment: agonist-induced loss of surface beta2AR – cell-based, FAP fluorogen, flow cytometry, validation set, pilot screen (AID 504459;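 active means percent response above 42, roughly 3 SD of non-fluorescent test compounds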;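 further: agonist-driven loss of surface beta2AR via internalization measured by FAP dye flow cytometry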); conditions: Am2.2-beta2AR cells, at 10 µM, stronger effect = higher value
Beta-2 adrenergic receptor (Homo sapiens), sequence (P07550 whole entry, looked up): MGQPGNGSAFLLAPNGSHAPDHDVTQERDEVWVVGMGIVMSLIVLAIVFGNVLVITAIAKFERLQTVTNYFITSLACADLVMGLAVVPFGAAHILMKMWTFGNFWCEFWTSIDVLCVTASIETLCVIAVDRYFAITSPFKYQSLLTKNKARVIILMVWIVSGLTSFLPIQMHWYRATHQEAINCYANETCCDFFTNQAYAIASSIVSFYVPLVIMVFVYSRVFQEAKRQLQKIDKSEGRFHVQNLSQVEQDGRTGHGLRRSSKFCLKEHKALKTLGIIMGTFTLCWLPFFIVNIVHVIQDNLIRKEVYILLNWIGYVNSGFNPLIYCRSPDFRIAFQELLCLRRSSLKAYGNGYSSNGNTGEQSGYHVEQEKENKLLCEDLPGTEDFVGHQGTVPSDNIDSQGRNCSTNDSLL

[11] = target: AP-2 complex subunit beta (Homo sapiens) (UniProt P63010); experiment: beta-arrestin/AP2 interaction blockers – biochemical, validation set, GST-AP2 beads, flow cytometry, pilot screen (AID 504541;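 active means inhibition above 54%, about 3 SD of non-fluorescent compounds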;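 further: AP2 carries R879A mutation and is captured from E. coli lysate; bead-bound FITC arrestin peptide fluorescence measuring arrestin peptide binding to AP2; 0% = DMSO wells and 100% = excess unlabeled arrestin peptide control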); conditions: FITC arrestin peptide, at 10 µM, stronger effect = higher value, AP2 beta2 appendage fragment, R879A mutant
AP-2 complex subunit beta (Homo sapiens), sequence (P63010 whole entry, looked up, the tested form may be a part, one chain of several): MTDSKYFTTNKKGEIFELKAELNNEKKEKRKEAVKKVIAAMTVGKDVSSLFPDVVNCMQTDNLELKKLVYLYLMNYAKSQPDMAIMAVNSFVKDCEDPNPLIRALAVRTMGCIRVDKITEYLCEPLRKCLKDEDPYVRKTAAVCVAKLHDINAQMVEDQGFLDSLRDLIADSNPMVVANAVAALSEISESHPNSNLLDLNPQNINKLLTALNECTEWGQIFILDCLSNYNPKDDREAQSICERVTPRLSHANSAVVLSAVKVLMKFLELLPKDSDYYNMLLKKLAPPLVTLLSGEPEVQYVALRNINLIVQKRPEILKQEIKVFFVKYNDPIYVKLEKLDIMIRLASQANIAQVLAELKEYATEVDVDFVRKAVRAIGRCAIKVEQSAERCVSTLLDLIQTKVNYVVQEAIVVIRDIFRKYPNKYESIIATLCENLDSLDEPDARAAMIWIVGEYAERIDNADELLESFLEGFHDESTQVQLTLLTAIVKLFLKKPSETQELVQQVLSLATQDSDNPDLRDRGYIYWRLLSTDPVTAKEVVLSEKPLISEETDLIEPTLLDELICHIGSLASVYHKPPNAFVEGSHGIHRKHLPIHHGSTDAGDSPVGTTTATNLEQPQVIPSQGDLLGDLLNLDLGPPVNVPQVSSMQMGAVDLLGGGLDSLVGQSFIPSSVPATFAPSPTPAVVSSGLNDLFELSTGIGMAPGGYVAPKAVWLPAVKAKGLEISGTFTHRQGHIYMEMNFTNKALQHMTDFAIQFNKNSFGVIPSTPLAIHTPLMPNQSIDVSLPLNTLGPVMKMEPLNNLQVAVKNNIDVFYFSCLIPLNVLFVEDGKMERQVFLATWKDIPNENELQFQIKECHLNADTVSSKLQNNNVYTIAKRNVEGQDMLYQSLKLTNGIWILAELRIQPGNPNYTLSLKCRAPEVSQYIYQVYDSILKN

[12] = cytosolic pH regulators acting via V-ATPase – S. cerevisiae, pHLuorin, HTS validation (AID 504600; in the data active means response above about 15%;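 further: plate controls were DMSO for no effect and reference compound for full effect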); conditions: V-ATPase proton transport, at 10 µM, stronger effect = higher value
[13] = test system: anti-desmoglein-3 scFv antibody binding to human DSG3; experiment: blockers of pathogenic pemphigus antibody–desmoglein-3 binding – biochemical, validation compound set, bead-based, flow cytometry, pilot screen (AID 588368;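 active means binding below the plate cutoff, the plate median minus 3 SD, with a reading above zero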;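 further: signal is the median channel fluorescence of bead-bound GFP antibody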); conditions: Protein G beads, DSG3-Fc, scFv-GFP binding, at 10 µM, stronger effect = lower value
[14] = Nile Red efflux blockade in pump-expressing yeast – validation compound set, multiplex, phenotypic, pilot screen (AID 588506;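 active means efflux inhibition above 0.42, the validation set average plus 4 SD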;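 further: Nile Red retained in cells so higher fluorescence means more efflux inhibition; 0 = negative control wells and 1 = enniatin B 25 µM full block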); conditions: S. cerevisiae pump-expressing triplex, Nile Red efflux flow cytometry; at 10 µM; stronger effect = higher value; the pumps come from Candida albicans
[15] = target: ATP-binding cassette sub-family B member 6 (Homo sapiens) (UniProt Q9NP58); experiment: blockers of ABCB6-driven porphyrin uptake – K562-ABCB6 cells, flow cytometry, validation set, pilot screen (AID 588550;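 active means inhibition above the screen-wide mean plus 3 SD, about 51%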;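 further: 0% = DMSO wells and 100% = benzethonium chloride 70 µM positive control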); conditions: K562-ABCB6 porphyrin accumulation, 1 h, at 10 µM, stronger effect = higher value
ATP-binding cassette sub-family B member 6 (Homo sapiens), sequence (Q9NP58 whole entry, looked up): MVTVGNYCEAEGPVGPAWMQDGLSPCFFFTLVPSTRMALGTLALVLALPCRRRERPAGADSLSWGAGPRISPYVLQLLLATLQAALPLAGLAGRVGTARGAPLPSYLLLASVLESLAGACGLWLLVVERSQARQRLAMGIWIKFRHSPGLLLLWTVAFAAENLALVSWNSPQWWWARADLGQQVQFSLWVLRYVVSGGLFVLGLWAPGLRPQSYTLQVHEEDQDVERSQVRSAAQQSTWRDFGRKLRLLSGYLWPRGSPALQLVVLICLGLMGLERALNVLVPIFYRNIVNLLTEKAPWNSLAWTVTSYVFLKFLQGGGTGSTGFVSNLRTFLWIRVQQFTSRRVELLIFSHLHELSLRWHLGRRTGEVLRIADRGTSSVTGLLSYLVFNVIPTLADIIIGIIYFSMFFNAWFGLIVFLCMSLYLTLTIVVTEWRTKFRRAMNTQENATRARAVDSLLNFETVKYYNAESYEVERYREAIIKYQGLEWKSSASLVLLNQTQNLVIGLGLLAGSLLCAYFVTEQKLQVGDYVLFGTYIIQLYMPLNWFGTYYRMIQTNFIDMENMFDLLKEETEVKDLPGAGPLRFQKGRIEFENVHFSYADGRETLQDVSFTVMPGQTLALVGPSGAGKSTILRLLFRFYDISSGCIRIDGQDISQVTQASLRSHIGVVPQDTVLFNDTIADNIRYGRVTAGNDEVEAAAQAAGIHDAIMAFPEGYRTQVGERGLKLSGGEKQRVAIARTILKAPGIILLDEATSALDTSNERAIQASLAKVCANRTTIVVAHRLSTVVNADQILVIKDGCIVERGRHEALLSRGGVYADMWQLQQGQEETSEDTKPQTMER

[16] = AML differentiation inducers, ER-HoxA9 marrow cells – cell-based, GFP/MAC1 double positive, flow cytometry, validation set, primary screen (AID 588685;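 active means differentiation response of at least 50%, scaled between solvent and reference control, from cells with both markers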;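 further: compound exposure lasts four days before antibody staining and flow analysis; 0% = DMSO wells and 100% = 5 µM fulvestrant positive control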); conditions: stronger effect = higher value, normalized: vehicle 0, fulvestrant 100

CC(=O)C1=C(O)C(=O)OC1c1ccc(C)cc1 (stereo unspecified)
inactive: percent of DMSO control GFP [1] 97.1% | GFP response vs DMSO [2] 119% | percent response of DMSO control [3] 91% | GFP response vs DMSO [4] 132% | GFP response, % of DMSO [5] 106% | vesicle binding response [6] 147% | inhibition [7] 17.3% | superoxide response (% of plate) [8] 103% | aptamer binding inhibition [9] 2% | response [10] -1.67% | inhibition [11] 21.9% | response [12] -0.38% | binding (% of control) [13] 101% | efflux inhibition (fraction of control) [14] -0.06 | inhibition [15] 7% | differentiation response [16] 5.6%
61%: double positive events [6]

Cc1ccc2c(CC(=O)O)coc2c1
61.6%: double positive events [6]
inactive: percent of DMSO control GFP [1] 104% | GFP response vs DMSO [2] 94.1% | percent response of DMSO control [3] 109% | GFP response vs DMSO [4] 73% | GFP response, % of DMSO [5] 95.4% | vesicle binding response [6] 132% | inhibition [7] -0.45% | superoxide response (% of plate) [8] 107% | aptamer binding inhibition [9] 13% | response [10] -1.64% | inhibition [11] 0.71% | response [12] -0.96% | binding (% of control) [13] 95.5% | efflux inhibition (fraction of control) [14] 0.02 | inhibition [15] 13% | differentiation response [16] 0.24%

O=C(O)CCCNc1ccc(S(=O)(=O)Nc2ccccc2C(=O)O)cc1C(=O)O
inactive: percent of DMSO control GFP [1] 105% | GFP response vs DMSO [2] 94.1% | percent response of DMSO control [3] 116% | GFP response vs DMSO [4] 83.5% | GFP response, % of DMSO [5] 97% | vesicle binding response [6] 187% | inhibition [7] 12% | superoxide response (% of plate) [8] 101% | aptamer binding inhibition [9] 5% | response [10] -8.58% | inhibition [11] -4.62% | response [12] -5.39% | binding (% of control) [13] 102% | efflux inhibition (fraction of control) [14] -0.14 | inhibition [15] 17% | differentiation response [16] 4.15%
64.9%: double positive events [6]

CCCCC[C@H](O)/C=C/C1=C(CCCCCCC(=O)O)C(=O)CC1
inactive: percent of DMSO control GFP [1] 105% | GFP response vs DMSO [2] 106% | percent response of DMSO control [3] 101% | GFP response vs DMSO [4] 95.9% | GFP response, % of DMSO [5] 103% | vesicle binding response [6] 98.4% | inhibition [7] -9.13% | superoxide response (% of plate) [8] 99.9% | aptamer binding inhibition [9] 4% | response [10] 2.65% | inhibition [11] 1.77% | binding (% of control) [13] 101% | efflux inhibition (fraction of control) [14] 0.125 | inhibition [15] 3% | differentiation response [16] -8.96%
56.3%: double positive events [6]
active: response [12] 31%

COc1cc(C(=O)CCN2CCC(c3ccccc3)C2)cc(OC)c1OC (stereo unspecified)
57.9%: double positive events [6]
inactive: percent of DMSO control GFP [1] 108% | GFP response vs DMSO [2] 97.7% | percent response of DMSO control [3] 110% | GFP response vs DMSO [4] 95.9% | GFP response, % of DMSO [5] 105% | vesicle binding response [6] 131% | inhibition [7] 1.59% | superoxide response (% of plate) [8] 117% | aptamer binding inhibition [9] 2% | response [10] 2% | inhibition [11] 4.79% | response [12] -0.17% | binding (% of control) [13] 100% | efflux inhibition (fraction of control) [14] 0.1 | inhibition [15] 0% | differentiation response [16] -10.4%

COc1ccc(C2NC(C(=O)O)Cc3c2[nH]c2ccccc32)cc1CN1CCN(c2ccc(F)cc2)CC1 (stereo unspecified)
inactive: percent of DMSO control GFP [1] 104% | GFP response vs DMSO [2] 98.3% | percent response of DMSO control [3] 113% | GFP response vs DMSO [4] 102% | GFP response, % of DMSO [5] 104% | vesicle binding response [6] 242% | inhibition [7] -0.45% | superoxide response (% of plate) [8] 94.5% | aptamer binding inhibition [9] -6% | response [10] 6.62% | inhibition [11] -4.95% | response [12] 2.85% | binding (% of control) [13] 102% | efflux inhibition (fraction of control) [14] -0.07 | inhibition [15] 1% | differentiation response [16] 1.22%
63.4%: double positive events [6]

CC(=O)NC(NC(=S)N1CCCCCC1)C(Cl)(Cl)Cl (stereo unspecified)
inactive: percent of DMSO control GFP [1] 102% | GFP response vs DMSO [2] 104% | percent response of DMSO control [3] 98.9% | GFP response vs DMSO [4] 95.3% | GFP response, % of DMSO [5] 99.5% | vesicle binding response [6] 126% | inhibition [7] -20.2% | superoxide response (% of plate) [8] 104% | aptamer binding inhibition [9] 0% | response [10] 2.95% | inhibition [11] -7.04% | response [12] 0.33% | binding (% of control) [13] 94.8% | efflux inhibition (fraction of control) [14] 0.05 | inhibition [15] -1% | differentiation response [16] 6.11%
64.5%: double positive events [6]

CCOc1ccc2[nH]c3c(=O)n(CCc4ccc(OC)cc4)cnc3c2c1
inactive: percent of DMSO control GFP [1] 99.5% | GFP response vs DMSO [2] 112% | percent response of DMSO control [3] 90.1% | GFP response vs DMSO [4] 120% | GFP response, % of DMSO [5] 101% | vesicle binding response [6] 211% | inhibition [7] 6.4% | superoxide response (% of plate) [8] 99.7% | aptamer binding inhibition [9] 0% | response [10] 0.24% | inhibition [11] -8.18% | binding (% of control) [13] 102% | efflux inhibition (fraction of control) [14] 0.12 | inhibition [15] 5% | differentiation response [16] 29.6%
61.3%: double positive events [6]
active: response [12] 65.9%
